Holding throughout (test): PBM binding z-score (relative to random genomic background probes); higher = stronger binding; sequences stand for … in GC…GCGATTGACAGCGTAGAATGAAGG
The subject of assay [1] is RARb homodimer (NR concentration 270 nM). In outline: (§1)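 Probes were double-stranded and carried 34-nt variable regions with direct-repeat seeds, single-nucleotide variants, half-site ablations and random human genomic background sequences, printed on custom Agilent 4×180K protein-binding microarrays. Arrays were incubated 1 h with ligand-free nuclear receptor dimers in PBS pH 7.4, 2% milk, 0.02% Triton X-100, 1 mM DTT, 0.2 mg/mL BSA and 0.4 mg/ml salmon testes DNA. Antibodies against each partner (one per run) detected binding, and scanned fluorescence was regression-normalized. Binding z-scores use the random background probes as reference.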

In assay [2] the test system is RARg:RXRa (NR concentration 270 nM, RXRa partner concentration 90 nM). A digest of the protocol: as §1
Assay [3] relates to RARg homodimer (NR concentration 270 nM). In outline:
as §1

Assay [4] relates to RXRa DBDmut IVT, anti-RXR (DBD mutation: RXRa K156A/R161A, NR concentration 90 nM). A digest of the protocol: as §1
For assay [5], the system named is RXRa homodimer (NR concentration 180 nM). A digest of the protocol: as §1
For assay [6], the system named is THRa:RXRa (NR concentration 90 nM, RXRa partner concentration 90 nM). A digest of the protocol:
as §1

Assay [7] concerns THRa homodimer (NR concentration 90 nM). A digest of the protocol:
as §1

Assay [8] relates to VDR homodimer (NR concentration 270 nM). In outline:
as §1

On to GATACAGGGTCAGCTAGAGGCCAGAGTATGGAAA, for which the PBM binding z-score stood at 3.39 in assay [1]; 6.67 in assay [2]; 4.67 in assay [3]; 1.4 in assay [4]; 4.36 in assay [5]; 3.08 in assay [6]. Moreover, the PBM binding z-score in assay [7] stood at 0.503; in assay [8], 0.622.

For the sequence ATCGAAAGGTGGAGGTGAGTATAGAGAAAGGGAA, the PBM binding z-score in assay [1] was 1.16; in assay [2], 0.536; in assay [3], 0.711; in assay [4], -0.665; in assay [5], 0.164; in assay [6], 0.67. For the same sequence, the PBM binding z-score in assay [7] came to 0.48; in assay [8], 0.297.

For the sequence CGAACTAGGTCAGAACAGGACAGTGACGGATGAT, the PBM binding z-score in assay [1] amounted to 2; in assay [2], 2.38; in assay [3] it was 3.42; in assay [4], 0.578; in assay [5], 1.31; in assay [6] it was 3.31. Also, the PBM binding z-score in assay [7] stood at 0.199; in assay [8] it was 0.168.

In the case of AATACAGGGTCATCGTAGGCCAGATTACGCACAG, the PBM binding z-score in assay [1] amounted to 3.54; in assay [2], 5.85; in assay [3], 4.96; in assay [4], 3.82; in assay [5], 6.58; in assay [6], 4.42. For the same sequence, the values for the PBM binding z-score in assay [7] and in assay [8] were 1.56 and 3.35, respectively.

Turning to CAAACTAGGTTAAGAGGTCAAAGTCCGCTTCCCG, the PBM binding z-score came to 4.7 in assay [1]; 5.88 in assay [2]; 5.15 in assay [3]; 2.2 in assay [4]; 6.79 in assay [5]; 3.89 in assay [6]. In addition, the PBM binding z-score in assay [7] amounted to 1.83; in assay [8] it was 4.48.

For the sequence ATCTCTAGGTAAGACTCAGTTAAGTGAAGAACGC, the PBM binding z-score amounted to 0.172 in assay [1]; 0.0663 in assay [2]; 0.313 in assay [3]; 0.443 in assay [4]; 0.197 in assay [5]; 0.607 in assay [6]. Besides, the PBM binding z-score was found to be 0.783 in assay [7] and 0.377 in assay [8].

In the case of ATCTCTAGGTAAAGTTCAGTAAAAGATCGATAGA, the PBM binding z-score in assay [1] was 2.39; in assay [2] it was 2.22; in assay [3], 2.74; in assay [4] it was 1.27; in assay [5], 1.18; in assay [6], 1.23. In addition, the values for the PBM binding z-score in assay [7] and in assay [8] were 0.183 and 2.13, respectively.

For the origin of these results see the supplement of paper PMC6555819.
